PubChem BioAssay (NCI)
The panel holds about 83,000 compounds, 20% with a hit somewhere; the sample as a whole holds those more often.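 A percent growth of 40 corresponds to 60% growth inhibition; 0 means no net growth; -100 means all cells died. Active threshold: below 10.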 A number with no mark means an inactive call. The source made the active and inactive calls.

tested on: OVCAR-8 ovarian; assay: NCI-60 one-dose screen, 48 h (100 = growth as untreated, 0 = no growth, -100 = all killed); settings: 10 µM unless noted

SMILES	growth
COc1cc(C2CC(c3ccc(C(F)(F)F)cc3)=Nc3c(N)nc(N)nc3N2)ccc1Oc1nc(Nc2ccc(F)cc2)nc(N(C)C)n1 (stereo unspecified)	46.9%
COc1ccc2[nH]c(=O)c(CSc3ccccc3Nc3nccc(-c4ccc5c(c4)OCO5)n3)cc2c1	79.2%
Cc1cc(=O)oc2cc(OCC(O)CNN3C(=O)c4cccc5c(N6CCN(C)CC6)ccc(c45)C3=O)ccc12 (stereo unspecified)	91.4%
CC[C@]12C=CCN3CC[C@]4(C(=C(C(=O)OC)C1)Nc1cc(OC)c([C@@H]5[C@H]6O[C@H]6[C@@]6(CC)CC(C(=O)OC)=C7Nc8cc(OC)ccc8[C@@]78CCN5[C@@H]68)cc14)[C@@H]32	53.1%
C#CCCCNCCNc1ccnc2cc(Cl)ccc12	79.6%
CCOC(=O)/C(F)=C/C1CC1C(c1ccccc1)c1ccccc1 (stereo unspecified)	105%
S=C(NCCc1ccccc1)Nc1ccc(OCc2nc3ccc(Cl)cc3[nH]2)cc1	39.7%
Cc1ccc(C(=O)C[n+]2cccc3c4ccccc4ccc32)cc1	22.5%
CCCn1c(NC(=O)c2cccc(C(N)=O)c2)nc2cc(CN3CCCCC3)ccc21	117%
CCC(=O)c1c2c(c3ccc4c5ccccc5ccc4n13)C(=O)c1ccccc1C2=O	96.1%
O=C1/C(=C/c2cnc(-c3ccccc3)s2)SC(=S)N1Cc1ccc2c(c1)OCO2	67.6%
O=c1[nH]c2ccccc2cc1COc1ccc(Nc2nccc(-c3ccc(Cl)cc3)n2)cc1	102%
O=C(/C=C1\C(=O)N(Cc2ccccc2)c2ccccc21)c1cc2ccccc2oc1=O	98%
COc1ccc(NC(=O)Cn2c(/C=C/c3cccc(Br)c3)nc3ccccc3c2=O)cc1	14.4%
O=c1ccc(Cn2c(C(F)(F)F)cc3c(Cl)ncnc32)c[nH]1	0.681% (active)
CCCCC[C@@H]1C/C=C(\C)[C@@H](O)C(C)(C)C(=O)[C@@H](C)/C=C(\C)[C@@H]2C[C@H](O)C[C@](O)(CC(=O)O1)O2	42.3%
COc1cc(NC(=O)CSc2nnc(-c3ccc(-c4nc5ccc(Cl)cc5[nH]4)cc3)o2)cc(OC)c1OC	62.6%
Cc1ccc(C2CC(c3ccc(S(=O)(=O)NCCNc4nc(N(C)C)nc(N5CCOCC5)n4)cc3)=Nc3c(N)nc(N)nc3N2)cc1 (stereo unspecified)	56.3%
CCCCNC(=S)Nc1ccc(OCc2nc3ccc(Cl)cc3[nH]2)cc1	38.7%
Nc1nn2c(-c3cc4cc(Br)ccc4oc3=O)ccnc2c1N=Nc1ccc(S(N)(=O)=O)cc1	79%
OCCn1cc(-c2nc3ccc4[nH]ncc4c3c3c2CCCC3)cn1	44.7%
CN(C)CCCc1ccc(Nc2cnn(C)c(=O)c2Cl)cc1	106%
Nc1cc2ccccc2c(=O)n1NC(=O)c1ccccc1	104%
Cn1cc(-c2cc(N)n3nc(-c4c[nH]c5ccccc45)cc3n2)c2cc(Cl)ccc21	-63.7% (active)
O=C(NC(=S)N1CCN(c2ncnc3c2cnn3-c2ccccc2)CC1)c1ccc(Br)cc1	47.4%
O=C(N/N=C/c1ccc(B(O)O)s1)c1[nH]c2ccc(Br)cc2c1-c1ccccc1	-28.3% (active)
